# Records with an inconclusive call do not appear. Values without a mark were called inactive. The source made the active and inactive calls. Calls follow the shape of the dose curve; as a rule, active = well fitted inhibition curve with a large enough effect; inconclusive = small, poorly fitted or top-dose-only effect, or effect the other way; inactive = flat fitted curve, though single readings scatter.
# Molecular target: Ubiquitin carboxyl-terminal hydrolase 2 (Homo sapiens) (UniProt O75604)
# Sequence (O75604 whole entry, looked up): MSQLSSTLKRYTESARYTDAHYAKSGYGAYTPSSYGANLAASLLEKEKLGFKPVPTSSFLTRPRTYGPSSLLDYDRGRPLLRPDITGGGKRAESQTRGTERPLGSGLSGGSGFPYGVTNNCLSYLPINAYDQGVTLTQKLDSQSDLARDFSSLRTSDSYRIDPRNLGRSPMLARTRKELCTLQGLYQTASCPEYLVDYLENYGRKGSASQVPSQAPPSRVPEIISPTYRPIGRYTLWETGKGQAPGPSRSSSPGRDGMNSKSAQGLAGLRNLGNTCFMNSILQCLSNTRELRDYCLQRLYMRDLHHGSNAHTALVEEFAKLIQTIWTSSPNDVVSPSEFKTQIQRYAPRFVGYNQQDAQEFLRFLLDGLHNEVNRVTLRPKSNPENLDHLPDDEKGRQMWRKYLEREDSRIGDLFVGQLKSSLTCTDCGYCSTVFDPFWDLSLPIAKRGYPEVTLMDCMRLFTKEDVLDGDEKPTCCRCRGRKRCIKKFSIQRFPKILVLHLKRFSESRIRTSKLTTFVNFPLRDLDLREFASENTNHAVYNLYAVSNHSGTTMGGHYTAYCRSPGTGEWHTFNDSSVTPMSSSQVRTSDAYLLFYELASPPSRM
# Test: Ub-rhodamine 110 based assay for inhibitors Ubiquitin-specific Protease USP2a; also: nearly all actives have a fitted effect of over 50% in size
# Conditions: USP2a Ub-rhodamine110 cleavage, fluorescence; series mostly up to 38.3 µM; activity change, negative = inhibition: at the top concentration
# Summary of the method: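 Kinetic fluorescence (485/531 nm) read each minute over 7 min after adding Ub-Rhod110 (150 nM final) to USP2a (5 nM final). The enzyme had 30 min RT exposure to compounds beforehand in Tris pH 8.0 buffer with CaCl2, CHAPS and beta-ME.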
# % is scaled to controls: 0 for no effect and ±100 for the full control effect; potency is read from the fitted curve at half-maximal effect.
SMILES,Potency,"activity change, negative = inhibition"
Cc1ccc(C(=O)Nc2nnc(CC(=O)N/N=C/c3ccc(O)c(O)c3)s2)cc1,4.47 µM (active),–
CCOC(=O)N1CCN(CC(=O)n2c(C)c(C)c3ccccc32)CC1,–,-10.6%
O=C(Nc1nc(-c2ccco2)c(-c2ccco2)s1)c1ccc(F)cc1F,10 µM (active),–
CCO[C@H]1OC(C(=O)N2CCCCCCC2)=C[C@@H](c2ccc(C(F)(F)F)cc2)[C@@H]1CCCO,–,-6.95%
Cc1ccc2[nH]c3c(c2c1)CN(C(=O)CN1CCSCC1)CC3,–,1.52%
FC(F)(F)c1cnc2c(c1)Nc1ccccc1S2,–,5.47%
Cc1ccc(S(=O)(=O)Nc2ccccc2-c2ccccc2NS(=O)(=O)c2ccc(C)cc2)cc1,8.91 µM (active),–
Cc1ccc(C(=O)NCc2ccc3c(c2)OCO3)cc1N1CCCC1=O,–,-7.01%
O=C1NCC(CN(c2ccccc2)c2ccccc2)O1 (centres undefined),–,-0.749%
CCc1ccc([C@@H]2CC=C(C(=O)O)[C@H](c3ccc(C(C)(C)C)cc3)N2S(=O)(=O)c2ccc(C)cc2)cc1,10 µM (active),–
COC(=O)CC1Oc2ccc(C)cc2NC1=O (centres undefined),–,-1.3%
CCN(CC)c1ccc2nc3ccccc3[n+](CC)c2c1,–,-12.3%
CC(C)(C)NC(=O)C(c1ccco1)N(C(=O)c1ccc(CN2CCOCC2)o1)c1ccccc1 (centres undefined),–,-10.5%
Nc1ccc(C2=Nc3cccc4cccc(c34)N2)cc1,12.6 µM (active),–
Cc1ccccc1NC(=O)CSc1nnc(-c2ccco2)c(-c2ccco2)n1,10 µM (active),–
CC(=O)N1CCCc2cc(S(=O)(=O)CCC(=O)N3CCN(c4cccc(C)c4)C(C)C3)ccc21 (centres undefined),–,-26.2%
COC(=O)c1c(NC(=O)c2cccnc2)sc(C)c1C,–,0.753%
COc1ccc(NC(=O)CSc2nc(O)cc(=O)n2-c2ccc(OC)cc2)cc1,11.2 µM (active),–
Cc1cc(NS(=O)(=O)c2ccc(Nc3nc(-c4ccc(C)c(C)c4)cs3)cc2)no1,10 µM (active),–
CCC(=O)c1ccc(OCC(=O)NC2CCN(Cc3ccccc3)CC2)cc1,–,-5.4%

SMILES,Potency,"activity change, negative = inhibition"
c1ccc(-c2nc3nc4ccccc4nc3n2Cc2ccco2)cc1,–,-15.9%
Cc1ccc(C2(C)NC(=O)N(CC(=O)c3ccc(Cl)s3)C2=O)cc1 (centres undefined),11.2 µM (active),–
CCn1nnnc1SCC(=O)Nc1cccc(C)n1,–,6.59%
O=C1Nc2ccc(S(=O)(=O)N3CCCCCC3)c3cccc1c23,–,-11.5%
O=C(Nc1cnn(Cc2ccccc2)c1)c1nc2ncccn2n1,–,-2.39%
O=C1Nc2ccccc2SC(c2ccccc2)C1O (centres undefined),3.98 µM (active),–
COc1ccc(Cc2nnc(NC(=O)Cc3cccs3)s2)cc1,1.41 µM (active),–
Cc1cc(C(=O)CSc2nnc(Nc3ccccc3F)s2)c(C)n1CC1CCCO1 (centres undefined),–,-19.4%
CN(C)CCCN1C(=O)C(=O)/C(=C(/O)c2ccncc2)C1c1cccnc1 (centres undefined),–,-1.84%
Cc1c(NC(=O)C2CCCN2S(=O)(=O)c2ccc(Cl)cc2)c(=O)n(-c2ccccc2)n1C (centres undefined),–,-5.13%
Cc1ccc(S(=O)(=O)Nc2ccc(N3CCOCC3)cc2)cc1,–,-7.65%
Cn1c(=O)c2c(nc(CN3CCN(C(=O)c4ccco4)CC3)n2CCCc2ccccc2)n(C)c1=O,–,-13.3%
O=C(N/N=C/c1cc(Cl)c(O)c(Cl)c1)c1cc2c(ccc3ccccc32)o1,11.2 µM (active),–
NS(=O)(=O)c1ccc(N=Nc2c(O)c(C(=O)O)cc3ccccc23)cc1,5.62 µM (active),–
O=C(O)c1cc(N2N=C(C(F)(F)F)/C(=C/C=C/c3ccco3)C2=O)ccc1Cl,7.08 µM (active),–
Cc1ccc(-c2nc(N/N=C/c3ccncc3)c3ccccc3n2)cc1,11.2 µM (active),–
N#CC(c1ccccc1)c1ccc(C(=O)c2ccc(F)cc2)cc1 (centres undefined),–,-14.7%
CNc1cccccc1=S,10 µM (active),–
CCOc1cc(/C=C/c2nc3cc(C)c(C)cc3s2)ccc1OCC(=O)N1CCOCC1,–,-17%
